High-throughput results from PubChem.
This is a sample that favours compounds with a hit; in the whole collection about 19% have one here.
TDP1 cell noCPT: qHTS for Inhibitors of human tyrosyl-DNA phosphodiesterase 1 (TDP1): qHTS in cells in absence of CPT; DT40 Tdp1-/- hTDP1 cells, no CPT, ATP luminescence, 48 h; Potency, µM (doses to about 46.2 µM), without a hit: at the highest dose activity change, negative = growth inhibition, actives largely listed as inhibitors; 420,000 tested, 15% active; AID 686978, 2013; also: potency is read from the fitted curve at half-maximal effect; nearly all actives have a fitted effect of over 55% in size
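Cells were dispensed at 400 per well, compounds added by pin tool, plates incubated ≥48 hr at 37 °C, then CellTiter-Glo added for 30 min at room temperature before luminescence reading. Line: DT40 Tdp1-/- complemented with hTDP1; camptothecin omitted.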
HT1080 IDH1KD tx: qHTS for induction of synthetic lethality in tumor cells producing 2HG: qHTS for the HT-1080-IDH1KD cell line | HT-1080 IDH1 knockdown viability, ATP luminescence, 48 h | 360,000 tested, 2% active | Potency, µM (doses to about 46.1 µM), for inactives: top-dose activity, negative = toxicity, usual class: cytotoxic | AID 686971, 2013;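 also: potency is read from the fitted curve at half-maximal effect; 0% = DMSO wells and -100% = cell-free medium wells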
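IDH1KD HT-1080 cells, 750/well, RPMI + 5% FBS; compound pinned after 2 h settling; 48 h, 37 °C; CellTiter-Glo luminescence; % activity normalised to DMSO and no-cell wells; curves fitted, classed by r2 and efficacy.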
HT1080NT lethal: qHTS for induction of synthetic lethality in tumor cells producing 2HG: qHTS for the HT-1080-NT fibrosarcoma cell line; HT-1080-NT fibrosarcoma viability, CellTiter-Glo ATP luminescence, 48 h; Potency, µM (doses to about 46.1 µM), without a hit: top-dose activity, negative = less viability, usual class: cytotoxic; 360,000 tested, 1.6% active;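 also: NT is the 2HG producing partner of a matched IDH1 knockdown line; potency is read from the fitted curve at half-maximal effect; 0% = DMSO-treated cells and -100% = media-only wells without cells; nearly all actives have a fitted effect of over 55% in size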
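750 cells/well, RPMI + 5% FBS; 2 h settle, compound pin-transfer, 48 h at 37 degrees C. CellTiter-Glo 10 min RT, luminescence. Normalized to DMSO and media-only wells.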
DT40 TDP1 CPT: qHTS for Inhibitors of human tyrosyl-DNA phosphodiesterase 1 (TDP1): qHTS in cells in presence of CPT | chicken DT40 Tdp1-/-;hTDP1 cells + 20 nM CPT, ATP luminescence, 48 h | Potency, µM (top dose mostly 46.2 µM), inactives show top-dose activity change, negative = growth inhibition, most hits filed as inhibitors | 420,000 tested, 12% active | AID 686979, 2013; also: potency is read from the fitted curve at half-maximal effect; nearly all actives have a fitted effect of over 55% in size
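Chicken DT40 Tdp1-/- cells complemented with human TDP1, 400 cells/well, exposed to compounds plus 20 nM camptothecin for at least 48 h at 37 C; viability read as ATP content by CellTiter-Glo luminescence.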
IL-1B inflam inh: qHTS for Inhibitors of Inflammasome Signaling: IL-1-beta AlphaLISA Primary Screen | 360,000 tested, 4.7% active | THP-1 LPS/ATP IL-1B secretion, AlphaLISA, 16 h; active compounds read low | activity change, % at 57.5 µM | AID 743279, 2014; in the data active = activity change below about -50%; inconclusive = mostly about -30% to -49%
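THP-1 cells pretreated 1 hr with compounds (up to 57.5 uM final), then stimulated with LPS (250 ng/mL final) plus ATP (1.25 mM final); secreted IL-1B measured by AlphaLISA after 16 hr, decreased signal indicating inhibition.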
The depositor's hits bear a star; ? = inconclusive; nt = not tested or not shown; [ ] = dose if it differs, or a comment. Unless noted, calls follow the shape of the dose curve; as a rule, active = well fitted curve in the direction sought with a large enough effect; inconclusive = small, poorly fitted or top-dose-only effect, or another doubt; inactive = no such curve, though single readings can be large; an effect the other way counts as inactive or inconclusive. Unless noted, % is scaled to controls: 0 for no effect and ±100 for the full control effect.

SMILES	TDP1 cell noCPT	HT1080 IDH1KD tx	HT1080NT lethal	DT40 TDP1 CPT	IL-1B inflam inh
CCc1c(N)nc(N)nc1Nc1ccccc1C	16.4µM*	-16.8%	1.2%	?	-17.9
O=[N+]([O-])c1ccc(N2CCCC2)cc1NCc1ccccc1	?	0.6%	6.9%	-19.6%	19.0
COC(=O)[C@]12CCCCC=C1N(Cc1ccco1)C(=O)[C@H](CC(=O)NCC13CC4CC(CC(C4)C1)C3)C2	?	?	?	?	-16.0
O=c1c2ccccc2nc(SCc2nc3ccccc3s2)n1CCCO	?	?	?	?	-9.2
O=C(c1cccs1)c1cn(CCOc2ccc(F)cc2)c2ccccc12	20.6µM*	nt	nt	16.4µM*	nt
O=C(NCc1ccccn1)c1cc(-c2ccc(Br)cc2)nc2ccccc12	13µM*	12.4%	9.4%	?	-3.7
Cc1ccc(N2CCN(C3C(=O)Nc4ccccc4-n4nnnc43)CC2)cc1 (centres undefined)	?	-8.6%	-4.5%	-29.9%	23.6
Cc1noc(C)c1COc1ccc(C(=O)N2CCN(c3cccc(Cl)c3)CC2)cc1	?	2.4%	15.0%	?	?
COC(=O)c1ccc(Oc2nc3c(c(=O)n(C)c(=O)n3C)n2CCC(C)C)cc1	23.1µM*	11.9%	8.6%	?	2.1
O=C(OCc1cncs1)c1cccs1	6.6%	-7.4%	-6.7%	2.4%	?
COc1ccc(C(=O)Cn2c(Cl)nc3c2c(=O)n(C)c(=O)n3C)cc1	20.6µM*	-13.1%	-18.4%	?	38.4
CSc1nc2c(sc3ccccc32)c(=O)n1Cc1ccc(C)cc1	16.4µM*	nt	nt	20.6µM*	nt
CCn1c(C)c(C)c2cc(C(=O)NCCCN3CCCC3)ccc21	12.1%	3.4%	0.3%	-14.8%	7.2
COc1ccc(OC)c(S(=O)(=O)N2CCC(C(=O)Nc3cccc(C)c3C)CC2)c1	-13.9%	-2.5%	2.0%	-6.7%	-20.8
CC1=C(C(=O)Nc2ccc(Cl)cc2)C(c2cccs2)n2nc(SCc3cccc(Cl)c3)nc2N1 (centres undefined)	-21.4%	nt	nt	-3.0%	nt
N#Cc1cccc(NC(=O)c2ccccc2C(=O)O)c1	-4.9%	-14.1%	9.0%	-15.7%	-11.6
COc1ccc(CC(N)c2csc(Nc3ccc(S(C)(=O)=O)cc3)n2)cc1 (centres undefined)	23.1µM*	-23.4%	-21.4%	?	-14.2
Cc1ccccc1CN(C)C(=O)COC(=O)CSc1ccc([N+](=O)[O-])cc1	-8.6%	0.6%	-0.6%	6.5%	7.0
CCOc1ccc(CCNC(=O)COC(=O)/C=C/c2ccccc2OC)cc1OCC	?	-1.2%	1.0%	?	-7.0
CC(C)(C)c1cnnn1-c1ccc(C(=O)CCl)cc1	1.84µM*	?	?	1.3µM*	-105.7*
O=c1c(-c2ccccc2)nc2cnc(Oc3cccc(Cl)c3)nc2n1C1CC1	-9.1%	nt	nt	6.3%	nt
COC1(C)CCC2OC2(C)CCC2C1CC2(C)C (centres undefined)	-5.7%	nt	nt	-8.7%	nt
O=C(CN1C(=O)NC2(CCCC2)C1=O)Nc1ccc(F)c([N+](=O)[O-])c1	?	-1.9%	-11.8%	-12.0%	-66.4*
COc1cccc(C(O)c2ncc(-c3ccccc3Cl)[nH]2)c1 (centres undefined)	-18.3%	-4.0%	0.0%	?	-17.1
C/C(=N\Nc1cc(C)nc(NCc2ccccc2)n1)c1ccc([N+](=O)[O-])cc1	9.2µM*	-1.6%	2.1%	13µM*	0.0
SMILES	TDP1 cell noCPT	HT1080 IDH1KD tx	HT1080NT lethal	DT40 TDP1 CPT	IL-1B inflam inh
CCOC(=O)c1[nH]cnc1N=Nc1c(O)ccc2ccccc12	5.8µM*	6.51µM*	5.8µM*	5.17µM*	43.3
COc1cc2nc(N3CCCN(C)CC3)nc(NC3CCOCC3)c2cc1OC	7.08µM*	-12.1%	-16.5%	11.2µM*	nt
O=C(/C=C/c1cccc(Cl)c1)c1ccc([N+](=O)[O-])o1	0.581µM*	?	?	0.581µM*	-102.0*
Cc1cccc(NC(=O)C(Cc2ccccc2)n2cccc2)c1C (centres undefined)	14.6µM*	nt	nt	16.4µM*	nt
CC(C)OCCCNC(=O)CSc1c2c(nc3ccc(Cl)cc13)CCCC2	23.1µM*	nt	nt	?	nt
Cc1ccc(-c2nn(C)c(=O)c3ccccc23)cc1S(=O)(=O)NCCN(C)C	?	-5.4%	-0.6%	0.8%	-7.6
COc1ccccc1CN1CC(C(=O)N(C)Cc2ccc(C)o2)CCC1=O (centres undefined)	4.4%	21.8%	0.2%	-19.1%	-2.2
CCCCCC(=O)N1C[C@@H](O)[C@H](n2cc(C3CC3)nn2)C[C@@H]1c1ccccc1	16.4µM*	-3.8%	-3.5%	?	45.5
COc1ccc(Cl)cc1NC(=O)Cn1nnc(C(=O)NCc2cccs2)c1N	1.16µM*	nt	nt	4.61µM*	nt
Cc1ccc(OCc2n[nH]c(=S)n2C2CCCCC2)cc1	18.4µM*	0.0%	-23.5%	29.1µM*	37.0
O=C(COC(=O)c1cccs1)Nc1nc(-c2ccccc2)cs1	?	20.9%	26.1%	2.8%	-5.4
COc1ccc(S(=O)(=O)N(CC(=O)NCc2ccncc2)Cc2ccccc2)cc1	11.6µM*	2.7%	5.9%	?	10.6
Cc1ccc(C)c2c1[nH]c1ccccc12	-14.5%	-18.3%	-24.0%	-19.2%	14.9
CN1CCN(c2ccccc2NC(=O)c2ccc(-c3ccccc3[N+](=O)[O-])o2)CC1	16.4µM*	-29.6%	-4.6%	14.6µM*	0.0
CCOC(=O)Nc1ccc2c(c1)N(C(=O)N(C)C)c1ccccc1CC2	29.1µM*	-0.1%	2.3%	?	0.0
CC(C)[C@@H](COc1ccccc1)N1CCN(Cc2ccccc2)CCC1=O	?	10.6%	2.7%	11.2µM*	-4.5
COc1ccc(C(=O)C[n+]2ccc3c(c2)nc(-c2ccccc2)n3C)cc1	8.2µM*	?	?	11.6µM*	-22.5
C[C@H]1CN=C(Nc2ccccc2)N1CCC1CCCC1	23.1µM*	-2.1%	1.0%	?	-0.1
COc1ccc(C(=O)N2CCN(CCNC(=O)C(=O)Nc3ccc(Br)cc3)CC2)cc1	?	-21.5%	-1.3%	?	-7.5
Cc1cccc(NC(=O)COC(=O)c2ccccc2-c2nc3ccccc3s2)c1C	?	-26.9%	-21.1%	?	0.0
